EWS-Fli block: EWS/Fli-driven NR0B1 reporter inhibitors, primary screen, A673 cells, NR0B1 luciferase, luminescence, MLPCN library; AID 651661, 2012; viability-normalised; 0.67% of 350,000 active; inhibition, % at 12.6 µM;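 active = mean inhibition of at least 50% after viability correction, with every replicate also passing that limit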;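 note: firefly luciferase signal divided by Alamar Blue viability fluorescence both relative to DMSO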
LGR2 antag: inhibitors of bursicon-induced LGR2 CRE-luciferase signal, primary screen, cell-based, HEK293, CRE-luciferase reporter, bursicon stimulation | 0.35% of 380,000 active | AID 720647, 2013 | inhibition, % at 9.99 µM | bursicon-stimulated, 4 h;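 active = drop in luminescence signal, shown as inhibition above about 50% in the replicate tests, limit read from the data, passing the limit was not always enough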;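 note: agonist challenge used bursicon conditioned medium at about half maximal strength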
TROY NFkB inh: inhibitors of TROY-driven NF-kB signaling, primary screen, Q293 LMP1-TROYcd cells, NF-kB luciferase, uHTS; Q293 LMP1-TROYcd NF-kB luciferase reporter, 4 h; inhibition, % at 10 µM; 0.98% of 360,000 active; AID 1347056, 2019;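 active = compounds whose plate-normalised and pattern-corrected inhibition of the luciferase reporter signal at the single screening dose is 50% or more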
LMP1 NFkB inh: EBV LMP1-driven NF-kappaB luciferase reporter inhibitors, primary screen, cell-based, luminescence, single point; LMP1-induced NF-kappaB luciferase reporter cells; inhibition, % at 12.5 µM; 0.69% of 350,000 active; AID 504558, 2011; in the data active = inhibition above about 41%;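 note: 0% = neutral control wells and 100% = reference inhibitor control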
TWEAK-Fn14 inh: inhibitors of TWEAK-Fn14 signaling, primary screen, luciferase reporter cells, uHTS | TWEAK-stimulated Fn14 reporter cells, luciferase luminescence, 8 h | inhibition, % at 10 µM | 2% of 360,000 active | AID 1159606, 2016; in the data active = inhibition above about 50%
Numbers without * were called inactive; u = inconclusive; x = not tested or not shown. Rows were chosen to be rich in hits. Some 2.5% of all compounds tested hit in one or more screens of this group.

SMILES	EWS-Fli block	LGR2 antag	TROY NFkB inh	LMP1 NFkB inh	TWEAK-Fn14 inh
Cc1ccc(S(=O)(=O)NC2CCSC2=O)cc1C (stereo not given)	-5.2	7.5	-7.0	69.4*	-6.3
Cc1cc(C(=O)CSc2ccc(F)cc2)cc(C)c1OC(=S)N(C)C	x	x	x	23.5	99.8*
C(=N\Nc1nncc2ccccc12)/c1ccccn1	41.1	u	-18.6	29.9	74.0*
O=C(C#Cc1ccccc1)c1ccco1	64.0*	50.0*	57.6*	23.8	94.0*
Cc1noc(C)c1NC(=O)N(C)C[C@H]1OCCCC[C@H](C)Oc2ccc(NS(=O)(=O)c3c(C)noc3C)cc2C(=O)N([C@H](C)CO)C[C@@H]1C	-10.7	-2.8	x	x	x
Cc1occc1C(=O)N/N=C/c1ccc(N(C)C)cc1	-11.6	17.3	38.7	16.1	72.0*
Cc1cc(=O)[nH]c(-c2ccccc2)n1	x	x	-10.9	-7.8	-5.5
N#Cc1ccc(-c2ccc3c(c2)[C@H]2[C@H](CCN2C(=O)c2ccccc2F)[C@@H](CO)N3)cc1	16.5	21.0	x	x	x
CCOc1cc(/C=N/Nc2nc(-c3cccc(S(=O)(=O)N4CCCC4)c3)cs2)ccc1O	x	32.5	14.8	0.0	61.4*
CC1(C)Cc2nc3sc4c(N(CCO)CCO)ncnc4c3cc2CO1	x	-5.0	-13.6	-3.7	1.8
COc1cc2c(c(OC)c1OC)-c1ccc(OC)c(=O)cc1[C@@H](N(C)CC#CCO)CC2	53.6*	2.5	-5.0	4.8	12.8
O=c1cc(-c2ccccc2O)nc(-c2ccccc2)[nH]1	-9.8	-19.2	57.5*	1.6	52.7*
Cc1onc(-c2ccccc2Cl)c1-c1nc(-c2ccccn2)no1	x	x	18.3	-0.8	32.1
CCOc1cc(/C=N/N2CCN(Cc3ccccc3)CC2)ccc1O	8.5	-1.2	5.2	45.0*	-0.7
COc1ccc(CCNC2=C(Cl)C(=O)N(CCc3ccc(OC)c(OC)c3)C2=O)cc1OC	x	x	11.4	-2.4	51.4*
Cc1onc(-c2c(F)cccc2Cl)c1C(=O)OCC(=O)NCc1ccco1	x	x	53.8*	-39.4	6.3
CCn1c(NCc2cccc(OC)c2OC)nc2ccccc21	x	x	-52.4	-20.9	59.6*
COc1cc(-c2noc(C)c2/C=C/c2ccc(OC(C)=O)cc2)cc(OC)c1OC	63.8*	-0.6	5.1	11.3	51.8*
N=C(N)c1ccc(O)cc1	10.0	7.1	7.8	5.9	4.2
CCOC(=O)N1CCC(NC(=O)c2ccc3c(c2)N(C)C(=O)/C(=C/c2cccc(OC)c2)S3)CC1	8.9	4.3	60.8*	4.1	74.7*
ON=C1c2ccccc2-c2cc(Br)ccc21	1.2	x	44.1	8.3	71.4*
COc1ccc(-c2cn[nH]c2-c2ccc(OCc3ccc([N+](=O)[O-])cc3)cc2O)cc1	0.1	42.1	37.7	25.1	77.5*
Cc1noc(/C=C/Nc2ccc(F)cc2F)c1[N+](=O)[O-]	-57.5	-108.4	-15.4	-50.2	-5.9
N#Cc1ccccc1Sc1ccccc1C(=O)OCC(=O)NC12CC3CC(CC(C3)C1)C2	x	3.1	34.9	15.7	62.8*
C[C@@H]1CN([C@@H](C)CO)C(=O)Cc2cc(NC(=O)Nc3ccc(C(F)(F)F)cc3)ccc2O[C@H]1CN(C)S(=O)(=O)c1ccccc1	1.7	2.2	x	x	x
SMILES	EWS-Fli block	LGR2 antag	TROY NFkB inh	LMP1 NFkB inh	TWEAK-Fn14 inh
COc1ccccc1N(CC(=O)Nc1cccc(C(F)(F)F)c1)S(C)(=O)=O	-19.9	9.8	11.6	-3.5	1.9
Cc1cc(N/N=C\c2ccccc2)nc(-c2ccccc2O)n1	x	-25.5	-16.2	-21.9	46.1
Nc1c(Cl)c(Cl)nc(C(=O)OCC(=O)NCc2ccccc2)c1Cl	5.6	1.7	5.3	5.5	-10.5
CCCS(=O)(=O)Nc1ccc(Nc2c3ccccc3nc3ccccc23)c(OC)c1	43.2	-2.9	-26.8	42.8*	-40.0
N#C[C@@H]1[C@@H](c2ccc(C#Cc3ccccc3F)cc2)[C@H](CO)N1C(=O)C1CCCC1	-0.3	-21.6	x	x	x
CO[C@@H]1CN(C)C(=O)c2ccc(NC(=O)Nc3cccc(F)c3)cc2OC[C@@H](C)N(C(=O)Nc2c(C)noc2C)C[C@H]1C	-4.7	-2.2	x	x	x
CO[C@H]1CN(C)C(=O)c2cc(NC(=O)Nc3cccc(Cl)c3)ccc2OC[C@@H](C)N(C(=O)Nc2c(C)noc2C)C[C@@H]1C	-7.8	1.8	x	x	x
O=C(C[C@H]1CC[C@@H]2[C@H](COC[C@H](O)CN2CC2CCCCC2)O1)NCC1CC1	-97.3	-1.9	x	x	x

Bioassay records (PubChem)
